“And” between values parts separate entries of the source, which are not always exact repeats. Identical values can stand only once. The source made the active and inactive calls. The calls were made as follows: active = hit-call score of the fitted dose curve at least 0.9, where 1 is the maximum; inactive = score below 0.9.
Read-out: Interferon-gamma inducible Protein 10 (IP10), CXCL10 (gene 3627)
Assay: BSK_KF3CT_IP10: BioMAP Diversity Plus: KF3CT Assay for Interferon-gamma inducible Protein 10 (IP10) Biomarker Activity (AID 2283068)
Settings: primary human keratinocytes with fibroblasts; actives raise or lower the signal
Description: BSK_KF3CT is a cell-based, multiplexed-readout assay that uses keratinocytes and foreskin fibroblasts, a human skin primary cell co-culture, with measurements taken at 24 hours after chemical dosing in a 96-well plate.BSK_KF3CT_IP10 is an assay component measured in the BSK_KF3CT assay. It measures IP-10 antibody related to regulation of gene expression using ELISA technology.Data from the assay component BSK_KF3CT_IP10 was analyzed into 1 assay endpoint. This assay endpoint, BSK_KF3CT_IP10, was analyzed with bidirectional fitting relative to DMSO as the negative control and baseline of activity. Using a type of binding reporter, gain or loss-of-signal activity can be used to understand changes in the signaling as they relate to the gene CXCL10. Furthermore, this assay endpoint can be referred to as a primary readout, because this assay has produced multiple assay endpoints where this one serves a signaling function. To generalize the intended target to other relatable targets, this assay endpoint is annotated to the cytokine intended target family, where the subfamily is chemotactic factor.
The levels of cell surface (or secreted, indicated by the prefix "s") biomarker endpoints were measured by ELISA. Overt cytotoxicity to cells in confluent adherent cultures (all systems other than the BT system) was assessed by measuring total protein levels using sulforhodamine B (SRB) staining in parallel cultures at the time of biomarker measurements, indicated as SRB endpoints. For proliferation assays for adherent cell types, individual cell types are cultured at sub-confluence and relative cell numbers quantified by SRB staining at time points optimized for each system (48 h: 3C and CASM3C systems; 72 h: BT and HDF3CGF systems; 96 h: SAg system). SRB was performed by staining cells with 0.1% SRB after fixation with 10% TCA and reading wells at 560 nm.Viability and proliferation of PBMC (T cells) was quantified by Alamar Blue reduction for the SAg and BT systems. For PBMC viability (referred to as PBMC Cytotoxicity within the assay endpoint names), cells were plated (75,000/well in a 96-well plate) and then chemical samples added for 1 h before addition of activators, SEB and TSST-1 (20 ng/mL final concentration each). Cells were incubated for 90 h. Then, Alamar Blue (20 uL/well) (Invitrogen, Cat DAL1100) was added for 6 h, and the plates were read with a fluorescence microplate reader at 546/580 nm (excitation/emission). For PBMC proliferation, cells were plated and activated as above but incubated for only 16 h prior to addition of Alamar Blue. Plates were read after 6 h.

Question: For `O=P(Oc1ccccc1)(Oc1ccccc1)Oc1ccccc1`, which outcome is on record?
Answer: inactive

Question: With `COP(N)(=S)OC` as the compound, how does the outcome read?
Answer: inactive

Question: With `CCOP(=S)(Oc1ccc([N+](=O)[O-])cc1)c1ccccc1` (stereo not given) as the compound, how does the outcome read?
Answer: inactive

Question: How did the outcome turn out when `O=S1(=O)OCC2C(CO1)C1(Cl)C(Cl)=C(Cl)C2(Cl)C1(Cl)Cl` (stereo not given) was run?
Answer: inactive

Question: For `COP(=O)(CCC(=O)NCO)OC`, which outcome is on record?
Answer: inactive

Question: For `CCN(CC)c1ccccc1`, which outcome is on record?
Answer: inactive

Question: How did the outcome turn out when `O=S(=O)(F)C(F)(F)C(F)(F)C(F)(F)C(F)(F)C(F)(F)C(F)(F)C(F)(F)C(F)(F)F` was run?
Answer: inactive

Question: `Cc1ccc(O)cc1C` was tested. Which outcome did it give?
Answer: inactive

Question: Which outcome does the source give for `CSC(C)(C)C=NO` here?
Answer: inactive

Question: `CCOC(=O)c1ccccc1C(=O)OCC` was tested. Which outcome did it give?
Answer: inactive

Question: With `COP(=O)(O)OC` as the compound, how does the outcome read?
Answer: inactive

Question: With `O=P1(N(CCCl)CCCl)NCCCO1` (stereo not given) as the compound, how does the outcome read?
Answer: inactive

Question: Which outcome does the source give for `O=C(O)C(F)(F)C(F)(F)C(=O)O` here?
Answer: inactive

Question: For `CN(C)C(=O)Cl`, which outcome is on record?
Answer: inactive

Question: With `CCOP(=S)(OCC)SCS(=O)(=O)CC` as the compound, how does the outcome read?
Answer: inactive

Question: For `Cc1ccc(N)cc1N`, which outcome is on record?
Answer: inactive

Question: `Cc1ccc([N+](=O)[O-])cc1C` was tested. Which outcome did it give?
Answer: inactive

Question: For `ClC(Cl)c1ccccc1`, which outcome is on record?
Answer: inactive

Question: `O=C(O)C(F)(F)OC(F)(F)C(F)(F)OC(F)(F)F` was tested. Which outcome did it give?
Answer: inactive

Question: How did the outcome turn out when `O=C(O)C(F)(F)OC(F)(F)C(F)(F)OC(F)(F)C(=O)O` was run?
Answer: inactive

Question: With `CCCN(CCC)c1c([N+](=O)[O-])cc(C(C)C)cc1[N+](=O)[O-]` as the compound, how does the outcome read?
Answer: inactive

Question: `CC(Cl)CN(C)C` (stereo not given) was tested. Which outcome did it give?
Answer: inactive

Question: `CC(C)(C)c1ccccc1OP(=O)(Oc1ccccc1)Oc1ccccc1` was tested. Which outcome did it give?
Answer: inactive

Question: With `CCCCC(CC)COC(=O)c1c(Br)c(Br)c(Br)c(Br)c1C(=O)OCC(CC)CCCC` (stereo not given) as the compound, how does the outcome read?
Answer: inactive

Question: Which outcome does the source give for `O=C(O)C1C(C(=O)O)C2(Cl)C(Cl)=C(Cl)C1(Cl)C2(Cl)Cl` (stereo not given) here?
Answer: inactive

Question: `OCC(F)(F)OC(F)(F)C(F)(F)OC(F)(F)C(F)(F)OC(F)(F)F` was tested. Which AC50 did it give?
Answer: 53.8 µM (active) and 53.2 µM (active)

Question: Which AC50 does the source give for `O=P(OCC(Br)CBr)(OCC(Br)CBr)OCC(Br)CBr` (stereo not given) here?
Answer: 26.2 µM (active)

Question: `N#Cc1c(-c2ccc(Cl)cc2)[nH]c(C(F)(F)F)c1Br` was tested. Which AC50 did it give?
Answer: 8 µM (active)

Question: With `CCCCc1ccccc1` as the compound, how does the outcome read?
Answer: inactive

Question: For `O=C(O)C(Cl)Cl`, which outcome is on record?
Answer: inactive

Question: For `CCOP(=S)(OCC)SCSc1ccc(Cl)cc1`, which outcome is on record?
Answer: inactive

Question: How did the outcome turn out when `ClC(Cl)(Cl)c1ccccc1` was run?
Answer: inactive

Question: How did the AC50 turn out when `ClC(Cl)=C(c1ccc(Cl)cc1)c1ccccc1Cl` was run?
Answer: 3.5 µM (active)

Question: With `c1ccc2c(c1)sc1ccccc12` as the compound, how does the outcome read?
Answer: inactive

Question: Which outcome does the source give for `CC(Cl)(Cl)C(=O)O` here?
Answer: inactive

Question: With `CCCCC(CC)COP(=O)(Oc1ccccc1)Oc1ccccc1` (stereo not given) as the compound, how does the outcome read?
Answer: inactive

Question: Which outcome does the source give for `CCOS(=O)(=O)OCC` here?
Answer: inactive

Question: For `C=CC(=O)OCC(F)(F)C(F)F`, which outcome is on record?
Answer: inactive

Question: With `OCC(F)(F)OC(F)(F)C(F)(F)OC(F)(F)CO` as the compound, how does the outcome read?
Answer: inactive

Question: How did the outcome turn out when `Nc1cc2c3c(c1)C(c1ccccc1)=N[C@@H](NC(=O)c1cccnc1)C(=O)N3CC2` was run?
Answer: inactive

From PubChem BioAssay (EPA / NIEHS)
